Source: PubChem BioAssay AID1259417 (TB Discovery Research, Infectious Disease Research Institute, 2018)
The campaign covered roughly 1,100 compounds. About 760 (69%) were called active. The rule behind the calls is not given here. The set was probably picked from earlier hits. This is one part of the list.

Assay: M. tuberculosis growth inhibition, HTS (AID 1259417);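 note: bacteria grown with compound for 5 days at 37 °C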
Conditions: stronger effect = higher value, concentration not given here
[1] = M. tuberculosis DsRed fluorescence growth inhibition
[2] = M. tuberculosis growth inhibition

Structure (SMILES) | inhibition [1] | inhibition [2] [%]
Nc1c2c(nc3sc4c(c13)CCCC4)CCCC2 | 99.7% (active) | 101
CCOC(=O)c1sc(NC(=O)NC2CCCCC2)cc1C | 100% (active) | 96.2
CCOC(=O)c1c(NC(=O)c2cccc(OC)c2)sc(C)c1-c1ccccc1 | 0.932% (inactive) | -15.9
Clc1ccc(OCc2ccccc2Cl)c(CNC2CCCCC2)c1 | 99.2% (active) | 99.3
O=C(Nc1cccc(Br)c1)c1ccc(-c2ccc(Cl)cc2)o1 | 8.23% (inactive) | 21
Cc1ccc(C2CC(C(F)(F)F)n3nc(C(=O)NCc4ccco4)cc3N2)cc1 (stereo not drawn) | 80% (active) | 76.1
CCOC(=O)COc1cc2oc(=O)cc(CC)c2cc1Cl | 6.17% (inactive) | 26.9
COC(=O)C(CC(C)C)NC(=O)/C=C/c1ccc(Cl)cc1 (stereo not drawn) | 53.1% (active) | 45.8
O=C(CC12CC3CC(CC(C3)C1)C2)Nc1ccc2ccccc2c1 | 99.1% (active) | 96.6
COCCCNC(=O)c1c(NC(=O)c2ccccc2OC)sc2c1CCCC2 | 2.12% (inactive) | -22.4
CCOC(=O)C1=C(C)N(c2ccc(Br)cc2)C(=O)C1 | 6.73% (inactive) | 8.65
O=C(OCC(=O)c1c[nH]c2ccccc12)c1ccc([N+](=O)[O-])s1 | 61.6% (active) | 52.7
O=C(c1ccc(NC(=O)C2(c3ccccc3)CCCC2)cc1)N1CCCCC1 | 99.8% (active) | 99.3
O=C(Oc1cccc2cccnc12)c1ccc(S(=O)(=O)N2CCCCC2)cc1 | 99.4% (active) | 100
CSc1ncc(C(=O)NCc2ccco2)cn1 | 35.2% (active) | 25.2
COC(=O)COc1ccc(-c2ccc(C)cc2)cc1 | 35.7% (active) | 70.9
CCCOc1ccc(C2Oc3ccc(Br)cc3C=C2[N+](=O)[O-])cc1OC (stereo not drawn) | 10.3% (active) | 37.5
CCC(OC(C)=O)c1ccc(OC(C)=O)c(OC)c1 (stereo not drawn) | 99.1% (active) | 90.6
CCOC(=O)COc1ccc(C(=O)Nc2cccc(Cl)c2C)cc1 | 97.7% (active) | 97.9
O=S(=O)(Nc1cc(Sc2cccc3cccnc23)c(O)c2ccccc12)c1ccccc1 | 3.26% (active) | 44.3
N#Cc1cc2c(nc1SCC(=O)OCc1ccccc1)CCC2 | 99.7% (active) | 99.7
c1ccc(C2=Nc3ccccc3OC2)cc1 | 97.6% (active) | 97.5
COc1ccc(NC(=O)c2c(NC(=O)c3ccc([N+](=O)[O-])o3)sc3c2CCC3)cc1 | 96.5% (active) | 96.2

Structure (SMILES) | inhibition [1] | inhibition [2] [%]
CC12CCC(C(=O)Oc3cccc4cccnc34)(CC1=O)C2(C)C (stereo not drawn) | 101% (active) | 100
O=C(Nc1nnc(C2=COCCO2)o1)c1cccc(Cl)c1 | 12.5% (inactive) | 27.2
Cc1cccc(C)c1OCc1nnc(SCC(=O)NCCc2ccccc2)o1 | 84.2% (active) | 73.9
O=C1N(Cc2ccccc2Cl)c2ccc(Br)cc2C1(O)c1c[nH]c2ccccc12 (stereo not drawn) | 10.6% (inactive) | -0.98
CCCC(=O)N1CCN(c2ccc(NC(=O)c3ccc(-c4ccc(Cl)cc4)o3)cc2Cl)CC1 | 0.329% (inactive) | -21.3
CCOC(=O)C(/C=C(\C#N)C(=O)OCC)=C(/N)N1CCN(c2ccc(Cl)cc2)CC1 | 46% (active) | 46.9
Cc1cccc(C(=O)N2N=C(c3ccc(Br)cc3)CC2(O)C(F)(F)F)c1 (stereo not drawn) | 12.2% (active) | 41
COc1ccc(C(=O)Nc2cc(OC)c(NC(=O)c3ccco3)cc2OC)cc1 | 0.929% (inactive) | -7.24
COc1ccccc1NC(=O)CSc1nc2cc3ccccc3cc2[nH]1 | -0.285% (inactive) | -21.7
COC(=O)CSc1nc2c(c(-c3ccc(C)o3)c1C#N)CCCC2 | 4.49% (inactive) | -17
CN(Cc1ccccc1)C(=S)NC(=O)c1cccs1 | 23.4% (active) | 33.4
O=C1c2cccc3cccc(c23)C(=O)N1CCN1CCN(CC(O)COc2ccccc2Cl)CC1 (stereo not drawn) | -4.11% (inactive) | -8.38
O=C(NCCc1ccc(F)cc1)NC12CC3CC(CC(C3)C1)C2 | 100% (active) | 96.2
C/C=C/c1ccc(OCC(=O)OCc2csc(Nc3ccc(C)cc3)n2)c(OC)c1 | 0.924% (active) | 37.2
CCOC(=O)C(C#N)=Cc1ccc(-c2ccc(F)cc2)o1 | 2.37% (active) | 87.5
CC(C)(C)n1cnc2cc(NC(=O)c3ccc(Cl)cc3)ccc21 | 19.9% (inactive) | 28.4
COc1cccc(Nc2nc(-c3ccccn3)cs2)c1 | 93.6% (active) | 93.4
Cc1ccc(-c2nnc(NC(=O)c3ccc(Cl)s3)o2)c(C)c1 | 86.1% (active) | 75.4
CCOC(=O)c1cc(-c2csc(COc3ccc(Cl)cc3)n2)on1 | 100% (active) | 99.5
CC(C)(C)c1ccc(OCCn2c(N)nc3ccccc32)cc1 | 70.4% (active) | 90.4
Cc1nc2ccccc2n1CC(O)COc1ccc(C2C=CCC2)cc1 (stereo not drawn) | 101% (active) | 101
Cc1nc2cc(C(=O)OCC(=O)NC34CC5CC(CC(C5)C3)C4)ccc2n1-c1ccccc1 | -4.71% (inactive) | -17.2
Cc1cc(C)c2nc(NNC(=O)c3cc4ccccc4oc3=O)sc2c1 | 46.2% (active) | 86.5

Structure (SMILES) | inhibition [1] | inhibition [2] [%]
O=C(Nc1ccc2c(c1)OCCO2)c1cccc2nc3ccccc3nc12 | 97.2% (active) | 96.7
CCn1cc(C(=O)O)c(=O)c2cc(F)c(N3CCNCC3)cc21 | 96.6% (active) | 97
Oc1ccc(-c2nc3cc4ccccc4cc3nc2-c2ccccc2)cc1 | 19.6% (active) | 37.8
CCc1ccc(-c2ccc(SCC(N)=O)nn2)cc1 | 20% (active) | 41
CC(C)=CCN1CCN(CCC2=C(C)CCCC2(C)C)CC1CCO (stereo not drawn) | -2.34% (inactive) | -26.9
CCOC(=O)COc1ccc(OCc2ccccc2)cc1 | 1.21% (inactive) | -7.23
O=C(CCN1C(=O)C2C3C=CC(C4CC34)C2C1=O)Oc1cccc2cccnc12 (stereo not drawn) | 100% (active) | 101
COC(=O)C(CC(=O)c1ccc(Br)cc1)n1ccnc1 (stereo not drawn) | 100% (active) | 100
Cc1cc(Nc2ccc(C)c(Cl)c2)n2ncc(-c3ccccc3)c2n1 | -7.72% (inactive) | 1.18
Cc1ccc(-c2nn(-c3ccccc3)cc2CNCc2ccccc2)cc1 | 33.4% (active) | 66.5
O=C(NCCSc1c[nH]c2ccccc12)c1cc2ccccc2oc1=O | 20.8% (active) | 42.8
CCC(=O)Oc1cccc2ccc(C=Cc3ccccc3F)nc12 | 92.1% (active) | 87.6
COC(=O)c1cc(NC(=O)CC23CC4CC(CC(C4)C2)C3)cc(C(=O)OC)c1 | 11.6% (inactive) | -29
CCN(CC)c1ccc(NC(=S)NCc2ccc(Cl)cc2)cc1 | 72.5% (active) | 88.7
COc1ccc(Cc2nnc(SCC(=O)Nc3ccc(C(C)C)cc3)o2)cc1 | 6.85% (inactive) | 9.66
O=C(c1ccco1)N(CCCn1ccnc1)c1nc2c(F)cccc2s1 | 91.1% (active) | 97.4
CCOC(=O)COc1ccc2c(=O)c(-c3ccc(OC)c(OC)c3)c(C(=O)OCC)oc2c1 | 34.4% (active) | 64.4
O=C(COc1ccc2c(-c3ccccc3)cc(=O)oc2c1)OC1CCCCC1 | 11.7% (active) | 53.3
CC1CCN(C(=S)NC(=O)c2ccc(Cl)cc2)CC1 | 24.6% (active) | 49.7
O=C(CCSc1ccccc1)Nc1nnc(-c2ccc3c(c2)CCCC3)o1 | 20.9% (inactive) | 26.4
CCCC(=O)Nc1nnc(-c2ccc(C)cc2C)o1 | 2.17% (inactive) | 26.4
O=C(Nc1nnc(-c2ccc(Cl)cc2)o1)c1ccccc1F | 82% (active) | 89.7
CCOc1cc(CNC23CC4CC(CC(C4)C2)C3)ccc1OCc1cccs1 | 99.7% (active) | 95.9

Structure (SMILES) | inhibition [1] | inhibition [2] [%]
O=C(Nc1nnc(-c2ccc(Cl)cc2)o1)c1ccco1 | 20% (active) | 48.4
O=C(Cn1nc(CNc2ccc(Cl)cc2)[n+]2c1CCCCC2)c1ccc(Br)cc1 | 92.9% (active) | 94.4
O=C(NCc1ccco1)c1cnn2c1NC(c1ccc(Br)cc1)CC2C(F)(F)F (stereo not drawn) | 38.9% (active) | 15.1
Cc1cc(Cl)ccc1NC(=O)CCc1ccc(S(=O)(=O)NCC(C)C)cc1 | 95.3% (active) | 83.6
COc1ccc(C2(C(=O)Nc3ccc(Br)cc3)CCCC2)cc1 | 63.2% (active) | 81.4
NC(CC(=O)c1ccc(Cl)cc1Cl)C(Cl)(Cl)Cl (stereo not drawn) | 99.7% (active) | 99.4
Cc1cc(C)c2sc(N3CCCC3)nc2c1 | 100% (active) | 99.8
COc1ccc(CCNC(=O)c2ccc(C#CC(C)(C)O)s2)cc1 | 92.7% (active) | 80.8
CC(C)Cc1cc(C(=O)Nc2c(F)cc(F)cc2Br)no1 | 22.3% (active) | 57.6
CCCOC(=O)CSc1nnc(-c2cc(OC)c(OC)c(OC)c2)o1 | 71.2% (active) | 87.3
O=S1(=O)C=CC2ON=C(c3ccc(Cl)cc3)C21 (stereo not drawn) | 100% (active) | 98.3
CCOC(=O)Cn1nnc(-c2ccc(OCc3ccccc3F)cc2)n1 | 50% (active) | 91.6
CCOC(=O)c1c(C)n(C)c2ccc(OC(C)C(=O)OC)cc12 (stereo not drawn) | 3.6% (inactive) | 19.3
CCOC(=O)COc1ccc(-c2ccc(C)cc2)cc1 | 24.3% (active) | 81.2
O=S1(=O)C=C(Sc2nnc(-c3ccncc3)o2)c2ccccc21 | 100% (active) | 101
CC12CCC(C(=O)Nc3ccc(OC(F)(F)F)cc3)(CC1=O)C2(C)C (stereo not drawn) | 94.8% (active) | 81.6
CCOc1ccc(NC(=O)CSc2nnc(-c3ccccc3Cl)o2)cc1 | 13.5% (inactive) | -1.29
COC(=O)CSc1ncnc2c1nnn2Cc1ccc(F)cc1 | 99.8% (active) | 99.8
CCOCCOC(=O)COc1ccc2c(-c3ccccc3)cc(=O)oc2c1 | 64% (active) | 89
O=S1(=O)C=CC2ON=C(c3ccc(C(F)(F)F)cc3)C21 (stereo not drawn) | 99.5% (active) | 96.8
